Experimental data taken from ChEMBL document CHEMBL4513216, “Probing the Open Global Health Chemical Diversity Library for Multistage-Active Starting Points for Next-Generation Antimalarials” (ACS Infect Dis, 2020).
Among all 69,000 compounds or so, about 8,600 (12%) showed an effect of 50% or more. The sample holds strong results, similar compounds and a random draw of the others, so the mix is not that of the screen.

System: Plasmodium berghei
Test: Screen against P. berghei liver stage (PbLuc), transformed with Luciferase, at 10uM
Assay type: functional, HepG2
Details: tested at 10 uM

Row | SMILES | INHIBITION [%]
1 | CN(Cc1ccccn1)C(=O)C(c1ccccc1)N1CCSCC1 (stereo not given) | 33.7
2 | Cn1cc(C(NCc2ccc(F)cc2)c2cccc(F)c2)cn1 (stereo not given) | 15
3 | CNC(=O)Cc1coc(-c2ccc(F)cc2)n1 | 48.1
4 | O=C(C1CCCCC1)N1C[C@@H]2CCN(c3cnccn3)C[C@@H]2C1 | -15.9
5 | N[C@H]1CN(C(=O)c2ccc3[nH]c(=O)c(=O)[nH]c3c2)C[C@@H]1c1ccccc1 | 34.1
6 | CCOc1nnc(CN2CCN(CCOC)C(C)C2)s1 (stereo not given) | 51.7
7 | O=C(C1CCC1)N1CCCC(c2cccc(-n3ccnc3)n2)C1 (stereo not given) | 29.3
8 | O=c1[nH]cccc1-c1nccc(C2(c3ccccc3Cl)CCNCC2)n1 | 33
9 | O=C(C1CC=CC1)N1C[C@H]2CN(Cc3ccncc3)C(=O)[C@H]2C1 | 56.6
10 | Cc1nc(-c2cn(CCN)nn2)n(-c2ccc3c(c2)CCC3)n1 | 56.5
11 | NC(=O)NC(=O)CN1CCN(CC2CC2)c2ccccc21 | 35.3
12 | c1coc(CN2CCCC3(COCCN(Cc4c[nH]nn4)C3)C2)c1 (stereo not given) | 4.92
13 | CC(=O)N1CCCC(c2cccc(-n3ccnc3)n2)C1 (stereo not given) | 36.7
14 | O=C(NC1CC1)C1[C@H]2CN(Cc3ccc(-c4cc[nH]n4)s3)C[C@@H]12 (stereo not given in full) | 33.3
15 | CN(CCCOc1ccccc1)C(=O)c1csc(-c2nnc[nH]2)n1 | 53.9
16 | Cc1noc(C)c1CC(=O)N1CCCC(Cc2ccccn2)C1 (stereo not given) | -0.6
17 | O=C([C@@H]1C[C@@H]2CCN(c3cccc(F)c3)C[C@H]2O1)N1CCCC1 | 42.1
18 | CCc1ncc(C(=O)N2CC(N3CCCCC3)C2)cn1 | 13.9
19 | Cc1ncsc1-c1nnc(C2CCN(Cc3ccccc3Cl)CC2)o1 | 29.3
20 | Cn1cc(CN2CCc3onc(C(=O)Nc4cccnc4)c3C2)cn1 | 43.4
21 | CC(C)CCc1nc(CN2CCOC(Cn3cncn3)C2)cs1 (stereo not given) | 36.1
22 | CCOCCCC(=O)NS(=O)(=O)c1ccc(C)s1 | 11.3
23 | COCCCN1Cc2cccc(NC(=O)c3cc(F)ccc3F)c2C1 | 32.9
24 | CCN1CC(C(=O)NCc2nn(CC)c3ccccc23)CCC1=O (stereo not given) | 65
25 | Cn1ccc(-c2cc(C(=O)N3CCC(C(N)=O)CC3)c3ccccn23)n1 | -23.1
26 | OCCN1CCN(Cc2coc(-c3ccccc3Cl)n2)CC1 | -113
27 | CC(=O)c1cccc(CN2CC(Oc3ccccc3C)C2)c1 | 52
28 | COc1ccccc1OC1(C(=O)O)CCN(c2nccnc2C)CC1 | 8.47

Row | SMILES | INHIBITION [%]
29 | O=C(c1cscn1)N1CCc2ncnc(-c3ccncc3)c2CC1 | -7.24
30 | COc1ccccc1-c1ncc(CN2CCC3(CCNCC3)CC2)cn1 | 25
31 | CCc1c(C)nc(N)nc1N1CCCC(c2nc(CCOC)no2)C1 (stereo not given) | 68.6
32 | CCCN1CCC(c2nc3ccc(-c4cccc(OC)c4)cn3n2)CC1 | 82.9
33 | COC(=O)C(NC(=O)c1cc(F)cc(F)c1)c1cccnc1 (stereo not given) | 55.4
34 | FC(F)(F)c1ccnc(N2CCCCCC2)c1 | -6.52
35 | CCCOCC(=O)NS(=O)(=O)c1ccc2c(c1)OCCCO2 | 51.6
36 | CCc1n[nH]c(C(=O)N2CCC3(CCCN(CCOC)C3=O)C2)c1C (stereo not given) | 41.2
37 | CCn1cc(S(=O)(=O)NCc2ccnc(-n3ccnc3)c2)cn1 | -0.85
38 | CC(CNC(=O)CCCn1cncn1)N1CCc2ccccc2C1 (stereo not given) | 69.7
39 | Cc1cc(C)n(C2CN(CCC(N)=O)C2)n1 | -4.96
40 | Cc1sc2nc(CCN)nc(N3CCC(N4CCCC4)CC3)c2c1C | 39.6
41 | Cc1ccc(C(=O)NCCNCC2CNc3ccnn3C2)cc1 (stereo not given) | 7.67
42 | COc1ccc(C(=O)N2CCC(Oc3cccc(C)c3)(C(=O)O)CC2)o1 | 40.2
43 | Cc1ccc(NC2CCN(C(=O)C(C)n3cncn3)CC2)nn1 (stereo not given) | -19.4
44 | Cn1cc(N2CC3(CCN(CC4CCC4)CC3)OCC2=O)cn1 | 42.5
45 | Cc1cnn(CCC(=O)N2CCCC(c3nc(C)c(C)s3)C2)c1 (stereo not given) | -7.35
46 | CC(C)c1nnc2n1CCN(C(=O)Cc1csc(C(C)(C)C)n1)C2 | 1.35
47 | CCOC(=O)CN1CCC2(CCCN(CCOc3ccccc3)C2)C1 (stereo not given) | 21.1
48 | CN(C)c1ccc(NC(=O)NCc2ccccn2)cn1 | 13.9
49 | CCSCCOC(=O)CCCc1ccc2c(c1)CC(=O)N2 | 54.9
50 | CCN1Cc2cc(F)ccc2N(C(C)=O)CCC1=O | 23
51 | Cc1nonc1OCCNC(=O)COc1ccc(F)cc1F | 7.92
52 | c1ccc(-c2cnc(CN3CCCC3Cn3cccn3)o2)cc1 (stereo not given) | 40.9
53 | CCn1nc(C)c2nc(C(C)C)nc(NCC(=O)N3CCOCC3)c21 | 48.2
54 | Cc1cnc(C(=O)N2CC[C@H]3[C@@H]2CCC(=O)N3c2cccnc2)cn1 | 40.4
55 | CNc1cc(C2CN(C(=O)c3ccccc3)CCO2)nc(C)n1 (stereo not given) | 23.9
